The results in this text go back to PubChem BioAssay.

A number with no mark means an inactive call. For some of these results: Potency and affinity values are given separately. Activity calls are given as the source filed them. Unless noted, how the calls were made is not given here.

Experiment [1] in a line: antimalarial activity against Dd2 strain (AID 2302;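 active means growth inhibition above 50% at the single 2 µM test dose, taken to imply half-maximal potency below 2 µM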;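 further: 0% = DMSO untreated growth and 100% = chloroquine plus artemisinin killed control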). The note with it: P. falciparum Dd2 in RBCs, LDH growth readout, 72 h; at 2 µM; hits give high values.
Experiment [2] can be described thus: HepG2 cytotoxicity, primary screen, cytotoxicity control for P. falciparum antimalarial project, cell-based, ATP luminescence (AID 2303;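 active means inhibition above 50%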;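 further: 0% = DMSO wells and 100% = digitonin-killed cells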). The note with it: HepG2 viability, 24-48 h, at 10 µM, hits give high values.
Experiment [3] has as its target L-lactate dehydrogenase (Plasmodium falciparum (isolate CDC / Honduras)) (UniProt Q27743). In words: PfLDH activity inhibition – cell lysate, 3D7 strain, counter-screen for P. falciparum growth inhibition project (AID 2304).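 Further: 0% = vehicle and 100% = reference inhibitor.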 The note with it: P. falciparum 3D7 crude extract, LDH APAD/NBT absorbance; at 2 µM; hits give high values. In general terms: The purpose of a counterscreen is to sort out artefacts and off-target activity.

A short description of experiment [4]: inhibition of 3D7 malaria parasite growth – strain 3D7 (AID 2306).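 Further: 0% = DMSO wells and 100% = chloroquine plus artemisinin control wells.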 The conditions noted are these: P. falciparum 3D7 erythrocytic growth, LDH absorbance, 72 h; at 2 µM; hits give high values.
Experiment [5] concerns the target Calcium-dependent protein kinase 1 (Plasmodium falciparum (isolate 3D7)) (UniProt P62344). In words: PfCDPK1 kinase inhibitors, biochemical, TCAMS library (AID 1159585; cut-off not given, nearly all actives have IC50 up to about 0.98 µM;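 further: inhibitors leave more ATP so luminescence rises with inhibition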). The conditions noted are these: recombinant PfCDPK1, Kinase-Glo ATP depletion luminescence. For orientation: Kinase-Glo reads ATP consumption through a luciferase reaction.
In experiment [6] the target is Plasmodium falciparum protein kinase 6 (PK6, PF3D7_1337100) (UniProt Q8IDW1). In words: PfPK6 kinase inhibitors, biochemical, TCAMS library (AID 1159586). The conditions noted are these: recombinant PfPK6, Kinase-Glo ATP depletion luminescence.
Plasmodium falciparum protein kinase 6 (PK6, PF3D7_1337100), sequence (Q8IDW1 1-305): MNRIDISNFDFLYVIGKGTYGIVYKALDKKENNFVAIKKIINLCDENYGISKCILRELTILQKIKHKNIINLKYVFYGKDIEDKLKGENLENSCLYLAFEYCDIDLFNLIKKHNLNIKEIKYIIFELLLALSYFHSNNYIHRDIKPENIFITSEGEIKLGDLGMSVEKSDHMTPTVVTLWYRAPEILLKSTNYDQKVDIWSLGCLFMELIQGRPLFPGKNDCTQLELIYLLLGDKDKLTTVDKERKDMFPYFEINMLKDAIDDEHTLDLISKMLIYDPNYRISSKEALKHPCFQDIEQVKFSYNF
In experiment [7] the target is Protein kinase 7 (PK7), Plasmodium falciparum 3D7 (PF3D7_0213400) (UniProt Q7YTF7). Put plainly: inhibition of Plasmodium PK7 catalytic activity – biochemical, TCAMS antimalarial set, Kinase-Glo luminescence (AID 1159587). The note with it: recombinant PfPK7, Kinase-Glo ATP depletion luminescence.
Protein kinase 7 (PK7), Plasmodium falciparum 3D7 (PF3D7_0213400), sequence (Q7YTF7 1-343): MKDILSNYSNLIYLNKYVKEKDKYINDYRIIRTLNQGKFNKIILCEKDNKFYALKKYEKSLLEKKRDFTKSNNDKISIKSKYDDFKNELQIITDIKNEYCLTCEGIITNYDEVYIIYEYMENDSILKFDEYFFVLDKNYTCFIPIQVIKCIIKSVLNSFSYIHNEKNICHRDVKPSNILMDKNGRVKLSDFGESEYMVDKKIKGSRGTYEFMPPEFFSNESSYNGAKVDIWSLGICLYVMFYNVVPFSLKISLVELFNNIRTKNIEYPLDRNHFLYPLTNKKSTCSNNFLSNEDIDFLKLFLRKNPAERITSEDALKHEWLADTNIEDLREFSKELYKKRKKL
The target in experiment [8] is Calcium-dependent protein kinase 4 (Plasmodium falciparum (isolate 3D7)) (UniProt Q8IBS5). In words: PfCDPK4 kinase inhibitors, biochemical, TCAMS library (AID 1159588; cut-off not given, nearly all actives have IC50 up to about 0.91 µM). The conditions noted are these: recombinant PfCDPK4, Kinase-Glo ATP depletion luminescence.
Calcium-dependent protein kinase 4 (Plasmodium falciparum (isolate 3D7)), sequence (Q8IBS5 whole entry, looked up): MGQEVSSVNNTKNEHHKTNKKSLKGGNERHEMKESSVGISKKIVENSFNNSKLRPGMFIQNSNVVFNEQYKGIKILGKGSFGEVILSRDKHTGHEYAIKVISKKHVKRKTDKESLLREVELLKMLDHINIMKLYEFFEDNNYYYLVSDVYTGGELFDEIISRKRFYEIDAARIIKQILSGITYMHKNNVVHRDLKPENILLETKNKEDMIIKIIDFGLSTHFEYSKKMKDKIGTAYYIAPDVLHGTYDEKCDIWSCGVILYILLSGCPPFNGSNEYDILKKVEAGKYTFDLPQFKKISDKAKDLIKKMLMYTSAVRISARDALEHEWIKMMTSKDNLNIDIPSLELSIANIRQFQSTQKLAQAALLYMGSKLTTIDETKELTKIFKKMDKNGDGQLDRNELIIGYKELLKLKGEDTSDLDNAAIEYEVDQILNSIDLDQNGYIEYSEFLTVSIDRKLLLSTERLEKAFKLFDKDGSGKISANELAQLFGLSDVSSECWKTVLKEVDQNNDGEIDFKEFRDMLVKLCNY

Calcium-dependent protein kinase 1 (Plasmodium falciparum (isolate 3D7)), sequence (P62344 whole entry, looked up): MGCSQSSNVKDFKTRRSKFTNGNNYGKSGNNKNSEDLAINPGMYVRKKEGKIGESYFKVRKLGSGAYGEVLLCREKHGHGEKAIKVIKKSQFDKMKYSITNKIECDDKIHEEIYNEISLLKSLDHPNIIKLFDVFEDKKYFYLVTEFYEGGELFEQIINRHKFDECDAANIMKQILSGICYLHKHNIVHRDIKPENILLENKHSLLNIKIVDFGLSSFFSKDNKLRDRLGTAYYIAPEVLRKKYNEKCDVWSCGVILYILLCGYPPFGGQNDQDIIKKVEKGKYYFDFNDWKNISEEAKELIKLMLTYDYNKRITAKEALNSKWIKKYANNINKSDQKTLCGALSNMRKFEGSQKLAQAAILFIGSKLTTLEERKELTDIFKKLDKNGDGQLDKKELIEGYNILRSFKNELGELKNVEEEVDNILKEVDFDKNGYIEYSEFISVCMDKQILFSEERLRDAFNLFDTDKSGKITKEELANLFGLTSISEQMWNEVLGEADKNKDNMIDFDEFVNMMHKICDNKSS
L-lactate dehydrogenase (Plasmodium falciparum (isolate CDC / Honduras)), sequence (Q27743 whole entry, looked up): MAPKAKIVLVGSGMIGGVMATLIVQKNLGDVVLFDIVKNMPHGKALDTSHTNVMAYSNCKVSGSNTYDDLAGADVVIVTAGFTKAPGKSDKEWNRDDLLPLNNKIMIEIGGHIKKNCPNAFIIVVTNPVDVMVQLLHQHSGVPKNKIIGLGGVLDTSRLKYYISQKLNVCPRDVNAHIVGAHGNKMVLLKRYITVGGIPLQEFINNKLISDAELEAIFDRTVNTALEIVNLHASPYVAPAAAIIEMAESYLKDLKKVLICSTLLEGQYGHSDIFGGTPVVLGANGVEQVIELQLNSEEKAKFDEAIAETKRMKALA

As for `CCNc1cc(C(=O)N[C@@H](Cc2ccccc2)[C@H](O)CN[C@@H](C)c2cccc(OC)c2)cc(N2CCCC2=O)c1`, the growth inhibition in experiment [1] is 65% (active); in experiment [4], 95% (active). Further, the inhibition (in general, the change of the read-out against control, counted positive when it falls) is 5% in experiment [2] and -1% in experiment [3]. Further, the outcome in experiment [5], in experiment [6], in experiment [7] and in experiment [8] was inactive.

As to `COc1cc2nc(N3CCC(c4ccccc4)CC3)nc(NCc3ccc(=O)[nH]c3)c2cc1OC`, the results for the growth inhibition in experiment [1] and in experiment [4] were 58% (active) and 100% (active), respectively. Moreover, the inhibition is 12% in experiment [2] and 0% in experiment [3]. For the same compound, the result in experiment [5], in experiment [6], in experiment [7] and in experiment [8] was inactive.

Turning to `Nc1nc2c(ncn2COC2COP(=O)(O)OC2)c(=O)[nH]1` (stereo not given), the figures for the growth inhibition in experiment [1] and in experiment [4] were 54% (active) and 81% (active), respectively. In addition, the inhibition in experiment [2] and in experiment [3] was 7% throughout. Besides, the outcome in experiment [5], in experiment [6], in experiment [7] and in experiment [8] was inactive.

On to `O=C(Nc1cc(F)cc(-c2cccnc2)c1)c1ccc2c(=O)n(Cc3ccccc3)cnc2c1`, for which the growth inhibition is 11% in experiment [1] and 98% (active) in experiment [4]. For the same compound, the values for the inhibition in experiment [2] and in experiment [3] were 7% and 2%, respectively. Besides, the outcome in experiment [5], in experiment [6], in experiment [7] and in experiment [8] was inactive.

With `CC(C)NCc1ccc(-c2ccc(CN3CCCC(c4ccccc4)C3)cc2)c(C(=O)NCC2CCCCC2)c1` (stereo not given), the growth inhibition was 53% (active) in experiment [1] and 97% (active) in experiment [4]. Besides, the values for the inhibition in experiment [2] and in experiment [3] were 79% (active) and -3%, respectively. For the same compound, the result in experiment [5], in experiment [6], in experiment [7] and in experiment [8] was inactive.

Turning to `c1ccc(C2=NN=C(c3ccccn3)[C@H]3[C@H]4C[C@@H]([C@@H]23)[C@@H]2[C@H]4[C@H]3C[C@@H]2c2ccccc23)nc1`, the growth inhibition is 77% (active) in experiment [1] and 98% (active) in experiment [4]. Also, the values for the inhibition in experiment [2] and in experiment [3] were 39% and -3%, respectively. In addition, the outcome in experiment [5], in experiment [6], in experiment [7] and in experiment [8] was inactive.

As to `CON=C1CCC(Cn2ccnc2)(c2ccc(Cl)cc2Cl)CC1` (stereo not given), the growth inhibition in experiment [1] is 56% (active); in experiment [4] it was 100% (active). For the same compound, the inhibition was 7% in experiment [2] and -5% in experiment [3]. Further, the result in experiment [5], in experiment [6], in experiment [7] and in experiment [8] was inactive.

On to `CC(C)(C)c1ccc(NC(=O)c2ccc(CN3CCCN(Cc4cccc(Cl)c4)CC3)cc2)cc1`, for which the growth inhibition in experiment [1] is 7%; in experiment [4], 96% (active). In addition, the inhibition in experiment [2] is 43%; in experiment [3], -3%. In addition, the outcome in experiment [5], in experiment [6], in experiment [7] and in experiment [8] was inactive.

For the compound `CC(=O)N[C@H](C(=O)Nc1ccc(-c2ccc(-c3nc4ccc(C(F)(F)F)cc4[nH]3)s2)cc1)C(C)C`, the results for the growth inhibition in experiment [1] and in experiment [4] were 61% (active) and 88% (active), respectively. The results for the inhibition in experiment [2] and in experiment [3] were 42% and 2%, respectively. In addition, the outcome in experiment [5], in experiment [6], in experiment [7] and in experiment [8] was inactive.

Consider `COc1cc2c(cc1N(C(C)C)S(=O)(=O)c1sc3ccc(Cl)cc3c1C)CCNCC2`, for which the growth inhibition was 70% (active) in experiment [1] and 91% (active) in experiment [4]. For the same compound, the results for the inhibition in experiment [2] and in experiment [3] were 98% (active) and -3%, respectively. Besides, the result in experiment [5], in experiment [6], in experiment [7] and in experiment [8] was inactive.

Take `Nc1c(Cl)cc(C(O)CNCCCCCOCCc2ccc3occc3c2)cc1Cl` (stereo not given): the figures for the growth inhibition in experiment [1] and in experiment [4] were 74% (active) and 99% (active), respectively. The figures for the inhibition in experiment [2] and in experiment [3] were -2% and -1%, respectively. In addition, the outcome in experiment [5], in experiment [6], in experiment [7] and in experiment [8] was inactive.

For the compound `Cc1cc(Nc2ccccc2)nc(Nc2ccccc2)n1`, the growth inhibition was 74% (active) in experiment [1] and 96% (active) in experiment [4]. In addition, the inhibition in experiment [2] is 0%; in experiment [3] it was -1%. In addition, the result in experiment [5], in experiment [6], in experiment [7] and in experiment [8] was inactive.

With `COc1cccc2sc(Nc3nc(-c4ccccn4)cs3)nc12`, the growth inhibition in experiment [1] is 76% (active); in experiment [4], 94% (active). The inhibition in experiment [2] is 41%; in experiment [3], 4%. Also, the result in experiment [5], in experiment [6], in experiment [7] and in experiment [8] was inactive.

Regarding `O=C(Nc1ccc(OC2CCN(Cc3ccc(F)cc3)C2)c(Cl)c1)c1ccsc1` (stereo not given), the growth inhibition in experiment [1] is 95% (active); in experiment [4] it was 98% (active). In addition, the results for the inhibition in experiment [2] and in experiment [3] were 26% and -3%, respectively. Besides, the result in experiment [5], in experiment [6], in experiment [7] and in experiment [8] was inactive.

As for `COc1cc(NC(=O)N2CCc3ccc(OCCC4CCCN4C)cc32)cc(C(F)(F)F)c1` (stereo not given), the results for the growth inhibition in experiment [1] and in experiment [4] were 42% and 101% (active), respectively. Besides, the inhibition is 5% in experiment [2] and 3% in experiment [3]. In addition, the outcome in experiment [5], in experiment [6], in experiment [7] and in experiment [8] was inactive.

As for `COc1ccc(Cl)cc1N1CCN(CCCNC(=O)c2ccc(-c3nc4cc(Cl)c(Cl)cc4[nH]3)c(C)c2)CC1`, the growth inhibition was -1% in experiment [1] and 101% (active) in experiment [4]. Also, the inhibition in experiment [2] was 4%; in experiment [3], 2%. In addition, the result in experiment [5], in experiment [6], in experiment [7] and in experiment [8] was inactive.

`COc1ccc(-c2ccc(NC(=O)c3ccc(C#N)cc3)cc2)cc1CN1CCN(C)CC1`: the growth inhibition in experiment [1] is 49%; in experiment [4], 93% (active). For the same compound, the inhibition in experiment [2] was 21%; in experiment [3], 1%. For the same compound, the result in experiment [5], in experiment [6], in experiment [7] and in experiment [8] was inactive.

`COc1ccc(C(=O)N2CCC3(CC2)C(=O)N(CC(=O)NC2CCCCC2)CN3c2ccccc2)c(OC)c1`: the growth inhibition in experiment [1] is 99% (active); in experiment [4], 100% (active). For the same compound, the inhibition in experiment [2] was 4%; in experiment [3], 3%. In addition, the outcome in experiment [5], in experiment [6], in experiment [7] and in experiment [8] was inactive.

With `Cn1ccc2c3c(N)nc(N)nc3ccc21`, the figures for the growth inhibition in experiment [1] and in experiment [4] were 17% and 91% (active), respectively. Also, the inhibition was 59% (active) in experiment [2] and 6% in experiment [3]. The outcome in experiment [5], in experiment [6], in experiment [7] and in experiment [8] was inactive.

With `COc1ccc2ncc(Cl)c(NCC3(O)CCC(NCc4ccc5c(n4)NC(=O)CS5)CC3)c2n1` (stereo not given), the growth inhibition in experiment [1] was 31%; in experiment [4], 96% (active). In addition, the inhibition was 39% in experiment [2] and -3% in experiment [3]. For the same compound, the outcome in experiment [5], in experiment [6], in experiment [7] and in experiment [8] was inactive.
